Assay results reported in publication PMC7862700, “An all-to-all approach to the identification of sequence-specific readers for epigenetic DNA modifications on cytosine”.

Tests used:
Assay in all cases: DAPPL (digital affinity profiling via proximity ligation, sequencing); 10 mM Tris-HCl pH 7.5, 50 mM NaCl, 1 mM DTT, 4% glycerol, room temperature, 30 min; GST-TFs on glutathione beads, 16-mer random dsDNA library, 0.1% formaldehyde crosslink after washing; high values mean tight binding
Details in all cases: protein: recombinant; tags: N-terminal GST; dsDNA, one strand shown
ERF = biological target: T1, ERF (Homo sapiens, UniProt P50548 1-548)
T1 sequence: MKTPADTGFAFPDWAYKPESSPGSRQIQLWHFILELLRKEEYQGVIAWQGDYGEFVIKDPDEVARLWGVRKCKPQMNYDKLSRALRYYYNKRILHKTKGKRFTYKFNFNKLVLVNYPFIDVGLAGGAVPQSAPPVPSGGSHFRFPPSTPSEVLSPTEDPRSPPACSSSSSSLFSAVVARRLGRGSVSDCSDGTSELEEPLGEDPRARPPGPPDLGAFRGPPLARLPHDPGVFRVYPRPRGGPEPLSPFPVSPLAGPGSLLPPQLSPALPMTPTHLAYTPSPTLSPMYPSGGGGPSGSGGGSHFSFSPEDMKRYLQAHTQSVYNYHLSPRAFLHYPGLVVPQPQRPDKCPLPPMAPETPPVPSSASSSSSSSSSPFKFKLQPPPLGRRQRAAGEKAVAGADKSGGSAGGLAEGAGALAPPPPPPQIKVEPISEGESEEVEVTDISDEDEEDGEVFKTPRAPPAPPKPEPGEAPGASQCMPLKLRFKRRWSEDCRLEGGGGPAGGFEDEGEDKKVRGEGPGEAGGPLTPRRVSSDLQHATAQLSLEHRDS
Method in brief: (§1)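 The binding signal reported is, for every hexamer, its read frequency for a factor over its read frequency for the tag-only sample. Reads came from pools of yeast-expressed, GST-fused human transcription factors on glutathione beads, barcoded with DNA and mixed with that sample, which were incubated with 200 nmole of a random double-stranded 16-mer DNA library in Tris/NaCl/DTT/glycerol buffer at room temperature for 30 min. After washing, the pools were crosslinked with 0.1% formaldehyde, proximity-ligated with BsaI/T4 ligase for 1 h at 37 °C, PCR-amplified and sequenced on an Illumina NextSeq500.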

ETV3L = biological target: T2, ETV3L (Homo sapiens, UniProt Q6ZN32 1-361)
T2 sequence: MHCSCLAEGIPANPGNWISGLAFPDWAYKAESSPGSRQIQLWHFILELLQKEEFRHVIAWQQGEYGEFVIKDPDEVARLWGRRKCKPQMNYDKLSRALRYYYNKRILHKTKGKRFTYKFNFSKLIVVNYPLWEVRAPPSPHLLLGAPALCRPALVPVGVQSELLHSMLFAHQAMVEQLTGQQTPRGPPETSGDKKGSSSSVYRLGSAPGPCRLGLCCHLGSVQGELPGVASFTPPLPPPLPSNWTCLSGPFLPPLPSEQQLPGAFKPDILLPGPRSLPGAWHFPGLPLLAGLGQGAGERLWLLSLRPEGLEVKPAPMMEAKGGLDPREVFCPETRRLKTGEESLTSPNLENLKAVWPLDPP
Method in brief: as §1

ETS2 = biological target: T3, ETS2 (Homo sapiens, UniProt P15036 1-469)
T3 sequence: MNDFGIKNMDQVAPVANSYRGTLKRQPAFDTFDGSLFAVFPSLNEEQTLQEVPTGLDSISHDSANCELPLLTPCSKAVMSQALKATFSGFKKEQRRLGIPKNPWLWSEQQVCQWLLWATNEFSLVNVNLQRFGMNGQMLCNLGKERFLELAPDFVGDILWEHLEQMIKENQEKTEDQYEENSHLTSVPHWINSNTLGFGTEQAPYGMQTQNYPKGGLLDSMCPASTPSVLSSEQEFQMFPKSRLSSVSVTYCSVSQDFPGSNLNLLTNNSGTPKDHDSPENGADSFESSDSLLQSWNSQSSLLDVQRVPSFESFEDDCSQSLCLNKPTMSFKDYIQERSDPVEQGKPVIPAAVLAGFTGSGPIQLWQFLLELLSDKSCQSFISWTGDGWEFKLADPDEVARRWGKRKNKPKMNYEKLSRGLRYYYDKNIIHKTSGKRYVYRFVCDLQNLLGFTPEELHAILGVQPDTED
Method in brief: as §1

SPDEF = biological target: T4, SPDEF (Homo sapiens, UniProt O95238 1-335)
T4 sequence: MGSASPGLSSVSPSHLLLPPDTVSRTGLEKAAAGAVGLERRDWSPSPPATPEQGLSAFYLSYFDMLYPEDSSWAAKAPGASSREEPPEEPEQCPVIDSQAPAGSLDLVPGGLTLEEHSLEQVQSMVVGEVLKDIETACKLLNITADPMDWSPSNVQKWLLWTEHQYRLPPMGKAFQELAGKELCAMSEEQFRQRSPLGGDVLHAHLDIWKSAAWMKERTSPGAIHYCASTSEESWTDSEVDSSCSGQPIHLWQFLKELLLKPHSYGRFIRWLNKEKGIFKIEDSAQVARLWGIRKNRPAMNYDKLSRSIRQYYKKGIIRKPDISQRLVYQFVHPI
Method in brief: as §1

ETV7 = biological target: T5, ETV7 (Homo sapiens, UniProt Q9Y603 1-341)
T5 sequence: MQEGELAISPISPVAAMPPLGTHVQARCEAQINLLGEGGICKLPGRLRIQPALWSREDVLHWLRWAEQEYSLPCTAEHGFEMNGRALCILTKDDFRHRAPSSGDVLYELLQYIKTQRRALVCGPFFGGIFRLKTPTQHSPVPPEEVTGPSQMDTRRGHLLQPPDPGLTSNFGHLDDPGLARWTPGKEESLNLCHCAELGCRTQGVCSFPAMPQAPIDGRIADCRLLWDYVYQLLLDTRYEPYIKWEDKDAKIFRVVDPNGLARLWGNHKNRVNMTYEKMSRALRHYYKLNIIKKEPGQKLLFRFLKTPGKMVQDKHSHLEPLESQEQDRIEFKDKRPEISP
Method in brief: as §1

ELF5 = biological target: T6, ELF5 (Homo sapiens, UniProt Q9UKW6-2 1-255)
T6 sequence: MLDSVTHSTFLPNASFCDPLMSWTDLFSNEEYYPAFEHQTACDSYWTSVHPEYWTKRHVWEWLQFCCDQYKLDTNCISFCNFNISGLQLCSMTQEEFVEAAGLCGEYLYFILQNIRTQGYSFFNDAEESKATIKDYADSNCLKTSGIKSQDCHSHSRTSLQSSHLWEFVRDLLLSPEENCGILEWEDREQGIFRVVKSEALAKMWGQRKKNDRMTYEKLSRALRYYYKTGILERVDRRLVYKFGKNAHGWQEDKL
Method in brief: as §1

ETV3 = biological target: T7, ETV3 (Homo sapiens, UniProt P41162-2 1-143)
T7 sequence: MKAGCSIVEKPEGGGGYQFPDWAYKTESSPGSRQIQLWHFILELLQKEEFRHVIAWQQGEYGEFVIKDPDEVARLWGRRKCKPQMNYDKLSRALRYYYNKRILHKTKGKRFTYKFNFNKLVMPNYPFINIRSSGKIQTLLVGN
Method in brief: as §1

ETV6 = ETV6 (Homo sapiens, UniProt P41212 1-452)
Method in brief: as §1

ETV6, sequence (P41212 whole entry): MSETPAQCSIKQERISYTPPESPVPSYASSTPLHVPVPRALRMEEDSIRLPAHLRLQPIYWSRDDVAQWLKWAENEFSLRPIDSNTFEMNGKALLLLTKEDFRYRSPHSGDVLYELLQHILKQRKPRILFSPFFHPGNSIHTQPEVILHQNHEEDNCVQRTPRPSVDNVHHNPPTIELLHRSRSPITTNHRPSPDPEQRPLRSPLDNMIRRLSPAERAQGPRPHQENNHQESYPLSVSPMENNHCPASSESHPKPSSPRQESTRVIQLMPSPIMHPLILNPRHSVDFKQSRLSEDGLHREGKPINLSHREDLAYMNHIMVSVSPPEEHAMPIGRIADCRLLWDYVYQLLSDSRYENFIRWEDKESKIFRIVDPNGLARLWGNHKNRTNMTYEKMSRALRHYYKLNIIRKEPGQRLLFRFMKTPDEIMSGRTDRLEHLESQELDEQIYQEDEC

Sequence | binding signal (ERF) | binding signal (ETV3L) | binding signal (ETS2) | binding signal (SPDEF) | binding signal (ETV7) | binding signal (ELF5) | binding signal (ETV3) | binding signal (ETV6)
CCCTCA | 1.18 fold enrichment (6-mer frequency, TF over GST control) | 1.18 fold enrichment (6-mer frequency, TF over GST control) | 1.14 fold enrichment (6-mer frequency, TF over GST control) | 1.2 fold enrichment (6-mer frequency, TF over GST control) | 1.07 fold enrichment (6-mer frequency, TF over GST control) | 1.14 fold enrichment (6-mer frequency, TF over GST control) | 1.12 fold enrichment (6-mer frequency, TF over GST control) | 1.09 fold enrichment (6-mer frequency, TF over GST control)
ATGCCC | 1.31 fold enrichment (6-mer frequency, TF over GST control) | 1.26 fold enrichment (6-mer frequency, TF over GST control) | 1.29 fold enrichment (6-mer frequency, TF over GST control) | 1.36 fold enrichment (6-mer frequency, TF over GST control) | 1.45 fold enrichment (6-mer frequency, TF over GST control) | 1.27 fold enrichment (6-mer frequency, TF over GST control) | 1.32 fold enrichment (6-mer frequency, TF over GST control) | 1.35 fold enrichment (6-mer frequency, TF over GST control)
TGTGTT | 1.08 fold enrichment (6-mer frequency, TF over GST control) | 1.15 fold enrichment (6-mer frequency, TF over GST control) | 1.06 fold enrichment (6-mer frequency, TF over GST control) | 1.21 fold enrichment (6-mer frequency, TF over GST control) | 1.19 fold enrichment (6-mer frequency, TF over GST control) | 1.11 fold enrichment (6-mer frequency, TF over GST control) | – | 1.08 fold enrichment (6-mer frequency, TF over GST control)
CACTAT | 1.2 fold enrichment (6-mer frequency, TF over GST control) | 1.18 fold enrichment (6-mer frequency, TF over GST control) | 1.25 fold enrichment (6-mer frequency, TF over GST control) | 1.18 fold enrichment (6-mer frequency, TF over GST control) | 1.29 fold enrichment (6-mer frequency, TF over GST control) | 1.15 fold enrichment (6-mer frequency, TF over GST control) | 1.2 fold enrichment (6-mer frequency, TF over GST control) | 1.14 fold enrichment (6-mer frequency, TF over GST control)
TCGACG | 1.02 fold enrichment (6-mer frequency, TF over GST control) | 1 fold enrichment (6-mer frequency, TF over GST control) | 1.07 fold enrichment (6-mer frequency, TF over GST control) | 1.05 fold enrichment (6-mer frequency, TF over GST control) | 1.05 fold enrichment (6-mer frequency, TF over GST control) | 1.01 fold enrichment (6-mer frequency, TF over GST control) | – | 1.07 fold enrichment (6-mer frequency, TF over GST control)
CCGTCC | 1.51 fold enrichment (6-mer frequency, TF over GST control) | 1.38 fold enrichment (6-mer frequency, TF over GST control) | 1.38 fold enrichment (6-mer frequency, TF over GST control) | 1.55 fold enrichment (6-mer frequency, TF over GST control) | 1.27 fold enrichment (6-mer frequency, TF over GST control) | 1.36 fold enrichment (6-mer frequency, TF over GST control) | 1.51 fold enrichment (6-mer frequency, TF over GST control) | 1.29 fold enrichment (6-mer frequency, TF over GST control)
GTAATG | 1.12 fold enrichment (6-mer frequency, TF over GST control) | 1.11 fold enrichment (6-mer frequency, TF over GST control) | 1.07 fold enrichment (6-mer frequency, TF over GST control) | 1.15 fold enrichment (6-mer frequency, TF over GST control) | 1.05 fold enrichment (6-mer frequency, TF over GST control) | 1.1 fold enrichment (6-mer frequency, TF over GST control) | – | 1.03 fold enrichment (6-mer frequency, TF over GST control)
TTATAG | 1.24 fold enrichment (6-mer frequency, TF over GST control) | 1.28 fold enrichment (6-mer frequency, TF over GST control) | 1.33 fold enrichment (6-mer frequency, TF over GST control) | 1.19 fold enrichment (6-mer frequency, TF over GST control) | 1.24 fold enrichment (6-mer frequency, TF over GST control) | 1.15 fold enrichment (6-mer frequency, TF over GST control) | – | 1.16 fold enrichment (6-mer frequency, TF over GST control)
GATGCC | 1.36 fold enrichment (6-mer frequency, TF over GST control) | 1.39 fold enrichment (6-mer frequency, TF over GST control) | 1.33 fold enrichment (6-mer frequency, TF over GST control) | 1.52 fold enrichment (6-mer frequency, TF over GST control) | 1.27 fold enrichment (6-mer frequency, TF over GST control) | 1.35 fold enrichment (6-mer frequency, TF over GST control) | 1.39 fold enrichment (6-mer frequency, TF over GST control) | 1.32 fold enrichment (6-mer frequency, TF over GST control)
ATATTC | 1.08 fold enrichment (6-mer frequency, TF over GST control) | 1.35 fold enrichment (6-mer frequency, TF over GST control) | 1.2 fold enrichment (6-mer frequency, TF over GST control) | 1.26 fold enrichment (6-mer frequency, TF over GST control) | 1.24 fold enrichment (6-mer frequency, TF over GST control) | 1.31 fold enrichment (6-mer frequency, TF over GST control) | 1.19 fold enrichment (6-mer frequency, TF over GST control) | 1.32 fold enrichment (6-mer frequency, TF over GST control)
CCCTGT | 1.19 fold enrichment (6-mer frequency, TF over GST control) | 1.06 fold enrichment (6-mer frequency, TF over GST control) | 1.06 fold enrichment (6-mer frequency, TF over GST control) | 1.02 fold enrichment (6-mer frequency, TF over GST control) | 1.03 fold enrichment (6-mer frequency, TF over GST control) | 1.08 fold enrichment (6-mer frequency, TF over GST control) | – | 1.06 fold enrichment (6-mer frequency, TF over GST control)
CAAGAA | 1.12 fold enrichment (6-mer frequency, TF over GST control) | 1.09 fold enrichment (6-mer frequency, TF over GST control) | 1.07 fold enrichment (6-mer frequency, TF over GST control) | 1.06 fold enrichment (6-mer frequency, TF over GST control) | 1.14 fold enrichment (6-mer frequency, TF over GST control) | 1.08 fold enrichment (6-mer frequency, TF over GST control) | – | 1.04 fold enrichment (6-mer frequency, TF over GST control)
TTAGTA | 1.17 fold enrichment (6-mer frequency, TF over GST control) | 1.07 fold enrichment (6-mer frequency, TF over GST control) | 1.09 fold enrichment (6-mer frequency, TF over GST control) | 1.12 fold enrichment (6-mer frequency, TF over GST control) | 1.14 fold enrichment (6-mer frequency, TF over GST control) | 1.07 fold enrichment (6-mer frequency, TF over GST control) | 1.27 fold enrichment (6-mer frequency, TF over GST control) | 1.12 fold enrichment (6-mer frequency, TF over GST control)
TGTATT | 1.36 fold enrichment (6-mer frequency, TF over GST control) | 1.4 fold enrichment (6-mer frequency, TF over GST control) | 1.4 fold enrichment (6-mer frequency, TF over GST control) | 1.42 fold enrichment (6-mer frequency, TF over GST control) | 1.4 fold enrichment (6-mer frequency, TF over GST control) | 1.26 fold enrichment (6-mer frequency, TF over GST control) | 1.41 fold enrichment (6-mer frequency, TF over GST control) | 1.41 fold enrichment (6-mer frequency, TF over GST control)
